Screen size: about 6,200 compounds; about 2,900 (47%) were called active. No stated cut-off is given here; in the data, active means inhibition above about 50%; inactive means the rest. So high a share suggests a set chosen from earlier hits. This is one part of the list.
assay: Mycobacterium tuberculosis growth inhibition, primary screen (AID 1259343); settings: inhibition: at 10 µM, active compounds read high; outcome: 10 uM

| Compound | inhibition |
| --- | --- |
| c1ccc(CCCCc2nn3c(C4CC4)nnc3s2)cc1 | 34.8% (inactive) |
| Cc1cc(NC(=O)c2ccccc2)n(-c2nc3c(c(=O)[nH]2)CCC3)n1 | -26.4% (inactive) |
| Cc1ccc(Cl)cc1Nc1ncccc1C(=O)N[C@H]1C[C@H]2CC[C@@H]1C2 | 9.89% (inactive) |
| Cc1cc(C)cc(NC(=O)CSc2ccc(-c3ccncc3)nn2)c1 | 84.3% (active) |
| CCc1ccc(CN(C)C(=O)c2cc(COc3ccc(-n4cncn4)cc3)on2)cc1 | 36.7% (inactive) |
| CCCCCCOc1ccc(C(=O)NNS(=O)(=O)c2ccc(C(=O)OC)cc2)cc1 | 94.8% (active) |
| CCCc1ncc(CN2CCC(C(=O)Nc3cccc(-c4cccc(F)c4)c3)CC2)cn1 | inactive |
| COCC(C)Nc1ncnc2c1c(-c1ccccc1)cn2-c1ccc(OC)cc1 (stereo not given) | -15.1% (inactive) |
| O=C(O)CCc1ncc(-c2ccc(Cl)cc2)o1 | 90.3% (active) |
| COc1cccc(-c2nnn(CCOc3ccccc3F)n2)c1 | 77.6% (active) |
| Cc1ccc(-c2nc(-c3ccc(Br)cc3)no2)cc1 | 11.5% (inactive) |
| CC1CCc2nc(C(C#N)=Cc3cccs3)sc2C1 (stereo not given) | -38.8% (inactive) |
| CC(C)CNc1nnnc2c1sc1nc(N3CCOCC3)c3c(c12)CCCC3 | -4.41% (inactive) |
| Cc1cc(NC(=O)c2ccccc2C)n(-c2nc(C)c(C)c(=O)[nH]2)n1 | -21.7% (inactive) |
| COc1cc(C=c2sc(=CC(=O)c3ccco3)[nH]c2=O)cc(Br)c1O | 91.2% (active) |
| Brc1ccccc1CSc1nnc(-c2ccc3c(c2)OCO3)o1 | 99.6% (active) |
| Cc1cc(=O)[nH]c(-n2nc(C3CC3)cc2NC(=O)COc2ccc(Cl)cc2Cl)n1 | 100% (active) |
| CSc1ccc(Cn2c(C)c(C(=O)NCc3cccc([N+](=O)[O-])c3)sc2=O)cc1 | 24.4% (inactive) |
| N#Cc1cccc(S(=O)(=O)Nc2cc(C(F)(F)F)ccc2-n2cccn2)c1 | 33.2% (inactive) |
| CN(CCC(O)c1ccccc1)C(=O)c1cc(COc2cccc3cnccc23)on1 (stereo not given) | 48.2% (inactive) |
| O=C1CSC(=NN=C2NC(=O)C(CC(=O)Nc3ccc(Br)cc3)S2)N1 (stereo not given) | 18.9% (inactive) |
| CCCCOc1ccc(NC(=O)CC2CCCC2)cn1 | 99.4% (active) |
| NCCOB(c1ccccc1)c1ccccc1 | 101% (active) |
| Clc1ccc(OCCOCCOc2ccc(Cl)cc2)cc1 | 21.3% (inactive) |
| Cc1ccc(CN(C)C(=O)c2cc(C(C)C)[nH]n2)o1 | 69.9% (active) |
| N[C@@H](CCCCNC(=O)c1cccnc1)C(=O)NNc1ccc(Cl)cc1 | 95.5% (active) |
| O=C(CCC(F)(F)F)N1CCCC(CCc2ccc(F)cc2F)C1 (stereo not given) | 66% (active) |

| Compound | inhibition |
| --- | --- |
| CC(NS(=O)(=O)c1ccc(Cl)cc1)C1CC2CCC1C2 (stereo not given) | -15.9% (inactive) |
| Cc1ccc(OCC(O)Cn2c(C)cc(=O)n3ncnc23)cc1 (stereo not given) | -1.37% (inactive) |
| O=C1/C(=C/c2csnn2)CCOc2cc(Br)ccc21 | 32.8% (inactive) |
| CC(C)Sc1n[nH]c(=S)s1 | -48.8% (inactive) |
| CC(=O)N1CCC(NS(=O)(=O)c2ccc3c(c2)CCCC3)CC1 | 86.8% (active) |
| Cc1c(C(=O)NCc2ccc(Cl)c(Cl)c2)sc(=O)n1CCc1ccccc1 | 35.6% (inactive) |
| Nc1[nH]n(-c2ccccc2)c(=O)c1N=Nc1cccc2ccccc12 | 56.7% (active) |
| CN(CCCC1CCCC1)C(=O)c1cnon1 | 12.9% (inactive) |
| Cc1cc(=O)[nH]c(-n2nc(-c3cccs3)cc2NC(=O)c2ccc(Br)o2)n1 | 97.5% (active) |
| CCCc1cc(=O)[nH]c(-n2nc(C)cc2NC(=O)Cc2cccc3ccccc23)n1 | 100% (active) |
| OC(c1ccccc1)c1nc(/C=C/c2ccccc2)cs1 (stereo not given) | 47.4% (inactive) |
| O=S(=O)(Nc1nc2ccccc2s1)c1ccccc1 | 57.6% (active) |
| O=C(CCl)Nc1cc2c(cc1Br)OCCO2 | 94.1% (active) |
| COc1ccc(OCCCCOc2ccccc2OC)cc1 | 97.5% (active) |
| Cc1ccc(SCCC(=O)Nc2nnc(-c3cc(C)ccc3C)o2)cc1 | 74.8% (active) |
| CCc1c(C)nc(-n2nc(C)cc2NC(=O)c2cc(=O)c3ccccc3o2)[nH]c1=O | 101% (active) |
| COCCNC(=O)Cc1cc(-c2cc3ccccc3o2)on1 | 34.7% (inactive) |
| S=c1[nH]nc(SCC#Cc2ccccc2)s1 | 47.6% (inactive) |
| COc1ccc(OCCNc2ccccc2-c2nn[nH]n2)cc1 | 22.1% (inactive) |
| O=C(c1cc(COc2ccc(-n3cncn3)cc2)on1)N1CCC(c2ccncc2)CC1 | 35.6% (inactive) |
| COc1nc(C)ccc1CNC(=O)C(=O)Nc1cccc(F)c1F | 8.51% (inactive) |
| O=C1C(=C2SCCS2)CCCC12CC2c1ccccc1 (stereo not given) | 50.8% (active) |
| CSc1nsc(SC)c1NC(=O)OC1CCCCC1 | 11.5% (inactive) |
| COc1ccc(C(N)c2csc(Nc3nncc4ccccc34)n2)cc1 (stereo not given) | 57.6% (active) |
| c1cc2cc(CNc3nc(NCC4CC4)nc4ccsc34)ccc2o1 | 76.9% (active) |
| CNC(=O)c1ccc(N(C)Cc2ccc(Cl)s2)nc1 | 18.8% (inactive) |
| Cn1cc(-c2nc(C(=O)NC34CC5CC(CC(C5)C3)C4)cs2)cn1 | 31.8% (inactive) |

| Compound | inhibition |
| --- | --- |
| Brc1ccc(-n2nc(-c3ccccc3)n[n+]2-c2nnn[n-]2)cc1 | 49.9% (inactive) |
| Clc1cccc(N2CCN(c3nnnn3-c3ccccc3)CC2)c1 | -17.8% (inactive) |
| CC(=NNC(=S)NC1CCCCC1)c1ccc(C)o1 | -13.8% (inactive) |
| COc1c(Br)cc(Cl)cc1NCc1c(C)noc1C | 14% (inactive) |
| NC(=S)Nc1ccc(F)cc1 | 52.9% (active) |
| S=c1[nH]cnc2sc3c(c12)CCCC3 | 93.9% (active) |
| CC1CC(=NNc2nc3ccccc3s2)CC(C)(C)C1 (stereo not given) | 23.3% (inactive) |
| Cc1ccc(C)c(Nc2nc(-c3ccc([N+](=O)[O-])cc3)cs2)c1 | 15.3% (inactive) |
| CCc1ccc(CNC(=O)Nc2ccc(C#N)cc2)s1 | 56.1% (active) |
| Cc1nn2c(nc(NC3CCCC3)c3ccccc32)c1Cl | 13.2% (inactive) |
| O=C(/C=C/c1ccccc1)c1ccc(O)cc1O | 96.2% (active) |
| O=C(CN(C1CCCCC1)C1CC1)Nc1ccc(Cl)cn1 | 37.5% (inactive) |
| COc1ccc(OCCSc2nnnn2-c2ccc(OC)cc2)cc1 | -17.4% (inactive) |
| CCCC(C)Nc1ncnc2sc3c(c12)CCC(C)C3 (stereo not given) | 84.8% (active) |
| N#CC(=CC(Br)=Cc1ccccc1)c1nc(-c2ccccc2)cs1 | 82.4% (active) |
| CN(Cc1ccco1)C(=O)c1cnc(-c2ccc3c(c2)OCO3)nc1Nc1ccccc1 | 47.5% (inactive) |
| CC(=NN=c1sc2ccccc2n1C)c1ccccc1Br | 11.9% (inactive) |
| Cc1cccc(CN2CCCC(C(=O)Nc3ccc(-c4cscn4)cc3)C2)c1 (stereo not given) | 88.8% (active) |
| Cc1nc(SC(C)C(=O)NC(N)=O)c2c(C)c(C)sc2n1 (stereo not given) | -7.75% (inactive) |
| N#CC(=Cc1cccc2ccccc12)c1nc(C2CC2)cs1 | 96.1% (active) |
| CC1(C)Oc2ccc(NC(=O)c3ccnc(NC4CC4)c3)cc2O1 | -11.8% (inactive) |
| N#Cc1nc(-c2ccc(COc3ccc(Cl)cc3)o2)oc1NCC1CCCO1 (stereo not given) | 46.9% (inactive) |
| O=C(NCc1ccco1)C12CC3CC(CC(C3)C1)C2 | 98.1% (active) |
| O=S1(=O)CCN2N=C(SCc3ccc(Cl)cc3)SC2=N1 | 2.87% (inactive) |
| CN(Cc1ccc2nonc2c1)Cc1nc(-c2ccc3c(c2)OCO3)no1 | 13.7% (inactive) |
| CCc1c(C)nc(-c2cccc(C(F)(F)F)c2)nc1N1CCNCC1 | 33.2% (inactive) |
| CC1CCC(N(C)C(=O)NCc2ncc(-c3ccccc3)o2)CC1 (stereo not given) | 76.1% (active) |

| Compound | inhibition |
| --- | --- |
| Cc1cc(C)c(S(=O)(=O)NC(C)c2ccccc2)c(C)c1 (stereo not given) | 9.74% (inactive) |
| Cc1ccc(S(=O)(=O)c2ccc([N+](=O)[O-])o2)cc1 | 102% (active) |
| CCC(C)NC(=O)Cc1csc(SCc2ccc(C)cc2)n1 (stereo not given) | -14.8% (inactive) |
| O=C(Nc1nc(CN2CCCCC2)cs1)c1cc(F)cc(F)c1 | -30.9% (inactive) |
| CC1(C(=O)Nc2nc(-c3ccccc3Cl)cs2)Cc2ccccc2C(=O)O1 (stereo not given) | 37.1% (inactive) |
| COc1ccc(Nc2ccc(Nc3ccc([N+](=O)[O-])cc3[N+](=O)[O-])cc2)cc1 | 94.7% (active) |
| FC(F)(F)c1nc2n(n1)C(c1ccc(Cl)cc1)C1=C(N2)c2ccccc2SC1 (stereo not given) | 36.9% (inactive) |
| CC1CCC(NC(=O)c2ccc(Br)o2)CC1 (stereo not given) | 25.1% (inactive) |
| Cc1nonc1C(=O)N1CCCC(C(=O)c2ccc(Oc3ccccc3)cc2)C1 (stereo not given) | 13.8% (inactive) |
| CCCCc1oc2ccccc2c1C1NC(=O)c2ccccc2N1 (stereo not given) | 10.5% (inactive) |
| CCC1c2ccsc2CCN1CC(=O)Nc1ccccc1C#N (stereo not given) | 39.9% (inactive) |
| COc1ccc(CNC(=O)Nc2ncc([N+](=O)[O-])s2)cc1 | 11.6% (inactive) |
| CCc1ccc(CN(C)C(=O)c2cc(COc3ccc(OC)cc3Cl)on2)nc1 | 73% (active) |
| Cc1nc2c(-c3ccccc3)c[nH]n2c(=O)c1C | 23.2% (inactive) |
| CCOc1ccccc1CSc1nc2ccsc2c(=O)n1C | 102% (active) |
| Cc1ccccc1CSc1nc2c(c(=O)n1C)SCC2 | 45.6% (inactive) |
| CN(CCCOc1ccccc1Cl)S(=O)(=O)NCc1ccccc1 | 56.2% (active) |
| Cc1cc(=O)[nH]c(-n2nc(C)cc2NC(=O)c2cccc3ccccc23)n1 | 101% (active) |
| COc1ccc(Br)cc1C=Cc1ccc2cccc(O)c2n1 | 17.6% (inactive) |
| COc1ccc(-c2nc(Nc3ccc(F)cc3)c3ccccc3n2)cc1 | 26.9% (inactive) |
| CC(NC(=O)c1ccc(C(F)(F)F)cc1)c1ccco1 (stereo not given) | 62.5% (active) |
| CCCC(CCC)C(=O)Nc1cc(-c2cccs2)nn1-c1nc(C)cc(=O)[nH]1 | 99% (active) |
| Cc1cc(=O)[nH]c(-n2nc(C)cc2NC(=O)c2cccc([N+](=O)[O-])c2)n1 | 100% (active) |
| CCC(C)N=Cc1c(NCc2ccco2)nc2c(C)cccn2c1=O (stereo not given) | 4.74% (inactive) |

From PubChem BioAssay AID1259343 (VanderVen Lab, College of Veterinary Medicine, Cornell …, 2017)
